Holding throughout (assay): NCI-60 one-dose screen, 48 h (100 = growth as untreated, 0 = no growth, -100 = all killed)
One test deals with NCI-H23 lung. Particulars: 10 µM unless noted.
A further test concerns NCI-H226 lung. Particulars: 10 µM unless noted.
The next test has as its system NCI-H322M lung. The conditions noted are these: 10 µM unless noted.
In another test the test system is NCI-H460 lung. The conditions noted are these: 10 µM unless noted.
The next test concerns HOP-92 NSCLC. Particulars: 10 µM.
The subject of a further test is NCI-H522 lung. The conditions noted are these: 10 µM.
A further test relates to A549/ATCC NSCLC. The conditions noted are these: 10 µM unless noted.
The subject of a further test is 786-0 renal. Particulars: 10 µM unless noted.
The next test deals with COLO 205 colon. Particulars: 10 µM unless noted.
The test system of a further test is DU-145 prostate. The conditions noted are these: 10 µM unless noted.
The test system of a further test is K-562 leukemia. Particulars: 10 µM unless noted.
The test system of the next test is MALME-3M melanoma. The conditions noted are these: 10 µM unless noted.
In a further test the test system is MDA-MB-231 breast. The conditions noted are these: 10 µM unless noted.
The test system of a further test is RXF 393 renal. The conditions noted are these: 10 µM unless noted.
The next test relates to SF-268 CNS. The conditions noted are these: 10 µM unless noted.
The next test concerns SF-295 CNS. The conditions noted are these: 10 µM unless noted.
The next test concerns SF-539 CNS. Particulars: 10 µM unless noted.
In a further test the test system is UACC-257 melanoma. The conditions noted are these: 10 µM unless noted.
A further test relates to M14 melanoma. The conditions noted are these: 10 µM unless noted.

This is part of a sample that, as a whole, favours compounds with a hit. Of some 83,000 tested, about 20% had one in any assay.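 The test compound was applied at a single concentration to cells in 96-well plates for 48 hours, and percent growth was recorded.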 A number with no mark means an inactive call. Calls of active or inactive are those of the source. Rule for the calls: active = growth percent below 10; inactive = the rest.

For `CCC(C)(C)c1ccc(OCCCCCCN2CCNCC2)cc1`, the growth in the test on NCI-H23 lung is 60%; in the test on NCI-H226 lung, 92.7%; in the test with NCI-H322M lung it was 76.1%; in the test with NCI-H460 lung it was 17.7%; in the test on HOP-92 NSCLC, 51.3%; in the test with NCI-H522 lung it was 95.5%. In addition, the growth in the test on A549/ATCC NSCLC is 53.5%; in the test with 786-0 renal it was 59.5%; with COLO 205 colon, -50% (active); in the test on DU-145 prostate, 49.3%; in the test on K-562 leukemia, -29% (active); with MALME-3M melanoma, 72%. Further, the growth is 78.5% with MDA-MB-231 breast; 35.9% with RXF 393 renal; 78.5% with SF-268 CNS; 84.4% in the test on SF-295 CNS; 61.4% in the test with SF-539 CNS; 75.9% in the test on UACC-257 melanoma. Also, the growth with M14 melanoma was 65.5%.

On to `Oc1ccccc1\C=N/N=C/C=C/c1ccccc1`, for which the growth with NCI-H23 lung is 92.7%; in the test with NCI-H226 lung, 103%; with NCI-H322M lung it was 98.6%; in the test on NCI-H460 lung it was 99%; in the test on HOP-92 NSCLC it was 103%; with NCI-H522 lung, 87.4%. The growth in the test with A549/ATCC NSCLC was 105%; with 786-0 renal, 111%; in the test on COLO 205 colon, 108%; in the test on DU-145 prostate, 105%; in the test on K-562 leukemia, 82.9%; with MALME-3M melanoma, 102%. The growth in the test with MDA-MB-231 breast was 67.1%; in the test with RXF 393 renal it was 117%; with SF-268 CNS it was 88.9%; with SF-295 CNS, 98.4%; in the test on SF-539 CNS it was 104%; with UACC-257 melanoma, 107%. Further, in the test with M14 melanoma, the growth is 95.8%.

As to `COC(=O)c1ccc2[nH]c(O)c(C(=Nc3ccc(N(C)C(=O)CN4CCN(C)CC4)cc3)c3ccc(OC)cc3)c2c1`, the growth with NCI-H23 lung was 28.1%; in the test with NCI-H226 lung it was 25.8%; with NCI-H322M lung it was 38%; in the test with NCI-H460 lung, 14.8%; with HOP-92 NSCLC it was 38%; with NCI-H522 lung, 17.4%. Moreover, the growth with A549/ATCC NSCLC was 16%; in the test on 786-0 renal it was 21.7%; in the test with COLO 205 colon it was 0.878% (active); with DU-145 prostate, 21.1%; with K-562 leukemia it was 4.93% (active); in the test with MALME-3M melanoma it was 6.81% (active). In addition, the growth with MDA-MB-231 breast was 23.6%; with RXF 393 renal, -24.8% (active); in the test on SF-268 CNS, 21.3%; with SF-295 CNS it was 37.6%; with SF-539 CNS, -0.308% (active); in the test on UACC-257 melanoma, 48.9%. Moreover, in the test on M14 melanoma, the growth was 14.3%.

As for `COC(=O)c1ccc(C(=Nc2ccc(N(C)C(=O)CN3CCN(C)CC3)cc2)c2c(O)[nH]c3ccc(C(=O)OC)cc23)cc1`, the growth was 35.4% in the test on NCI-H23 lung; 33% in the test on NCI-H226 lung; 47.3% with NCI-H322M lung; 43.7% with NCI-H460 lung; 51.1% in the test on HOP-92 NSCLC; 19% in the test on NCI-H522 lung. In addition, the growth with A549/ATCC NSCLC is 35.6%; in the test on 786-0 renal it was 36.4%; in the test with COLO 205 colon, 21.8%; in the test with DU-145 prostate, 38.2%; in the test with K-562 leukemia, 7.19% (active); with MALME-3M melanoma, -14.7% (active). Also, the growth was 49.2% with MDA-MB-231 breast; 17.7% in the test with RXF 393 renal; 32.8% in the test with SF-268 CNS; 44.4% in the test with SF-295 CNS; 23.3% with SF-539 CNS; 67.7% with UACC-257 melanoma. In addition, the growth in the test with M14 melanoma is 28.7%.

As to `c1ccc2[nH]c(-c3ccc(OCCCCCOc4ccc(-c5nc6ccccc6[nH]5)cc4)cc3)nc2c1`, the growth with NCI-H23 lung was 40.9%; in the test on NCI-H226 lung, 103%; with NCI-H322M lung, 72.7%; in the test with NCI-H460 lung, -19.8% (active); in the test on HOP-92 NSCLC, -75% (active); in the test with NCI-H522 lung, 30.9%. The growth is 12.7% with A549/ATCC NSCLC; 14.7% in the test with 786-0 renal; 121% with COLO 205 colon; 21.4% in the test on DU-145 prostate; -13.8% (active) in the test with K-562 leukemia; -30.8% (active) in the test with MALME-3M melanoma. For the same compound, the growth is 40.5% with MDA-MB-231 breast; -74.2% (active) in the test with RXF 393 renal; -37.7% (active) in the test with SF-268 CNS; 53% in the test on SF-295 CNS; -12.8% (active) with SF-539 CNS; 71.4% with UACC-257 melanoma. The growth in the test on M14 melanoma was -38.6% (active).

On to `O=C1C(=O)c2ccccc2C(O)=C1CCCc1ccc(Oc2ccccc2)cc1`, for which the growth with NCI-H23 lung is 75%; with NCI-H226 lung, 46.5%; in the test on NCI-H322M lung it was 62.2%; in the test with NCI-H460 lung, 32.7%; in the test with HOP-92 NSCLC it was 54.5%; with NCI-H522 lung, 57.9%. Also, the growth with A549/ATCC NSCLC is 82.2%; in the test on 786-0 renal, 37.5%; in the test with COLO 205 colon, 111%; with DU-145 prostate it was 85.4%; in the test with K-562 leukemia, 34%; in the test with MALME-3M melanoma it was 54.7%. Also, the growth in the test with MDA-MB-231 breast was 89.1%; in the test with RXF 393 renal, 92.9%; with SF-268 CNS, 47.2%; with SF-295 CNS, 92.9%; with SF-539 CNS it was 68.6%; with UACC-257 melanoma, 51.5%. The growth with M14 melanoma is 41.3%.

As to `CC1=C(C)C(=O)C(C(C)C2=C(C)C(=O)C(C)=C(C)C2=O)=C(C)C1=O`, the growth with NCI-H23 lung was 84.6%; in the test with NCI-H226 lung, 124%; in the test on NCI-H322M lung it was 111%; with NCI-H460 lung, 95.9%; with HOP-92 NSCLC, 114%; with NCI-H522 lung, 91.2%. Besides, the growth is 102% in the test on A549/ATCC NSCLC; 88.1% in the test with 786-0 renal; 104% in the test with COLO 205 colon; 92.7% with DU-145 prostate; 37.5% in the test with K-562 leukemia; 119% in the test with MALME-3M melanoma. The growth in the test on MDA-MB-231 breast was 94.2%; in the test on RXF 393 renal, 11.3%; in the test with SF-268 CNS, 101%; in the test with SF-295 CNS, 128%; in the test with SF-539 CNS, 81.2%; with UACC-257 melanoma, 92.7%. Also, in the test with M14 melanoma, the growth was 108%.

Take `CC1C(=O)CCCC1=O`: the growth in the test on NCI-H23 lung is 113%; in the test with NCI-H226 lung it was 121%; in the test with NCI-H322M lung, 99.4%; with NCI-H460 lung, 120%; in the test on HOP-92 NSCLC it was 106%; in the test with NCI-H522 lung it was 90.9%. Besides, the growth is 102% in the test on A549/ATCC NSCLC; 103% with 786-0 renal; 114% in the test with COLO 205 colon; 124% with DU-145 prostate; 103% in the test on K-562 leukemia; 98.4% with MALME-3M melanoma. Also, the growth with MDA-MB-231 breast was 101%; in the test with RXF 393 renal it was 134%; in the test on SF-268 CNS it was 112%; in the test on SF-295 CNS it was 104%; in the test on SF-539 CNS it was 98.9%; in the test with UACC-257 melanoma it was 108%. The growth in the test with M14 melanoma was 111%.

Values taken from PubChem BioAssay (NCI).
